This note sets out measurements from PubChem BioAssay (EPA / NIEHS).

The nature of experiment [1]: ATG_E_Box_CIS: Attagene CIS-FACTORIAL HepG2 Assay for human Enhancer Box (E-box) (AID 2282936). The note with it: HepG2 E-box cis-reporter transcription, actives raise or lower the signal. In a few lines: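 DMSO served as negative control and baseline for bidirectional fitting. Human hepatoma HepG2 cells, transiently transfected with cis-reporter constructs, were dosed 24 h; reporter mRNA read by RT-PCR and capillary electrophoresis.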

Experiment [2] in a line: ATG_M_61_CIS: Attagene CIS-FACTORIAL HepG2 Assay for M61 Transcription Factor (Internal Marker) (AID 2282937). The following applies: HepG2 Attagene CIS-FACTORIAL M61 internal marker reporter; actives raise or lower the signal. In a few lines:
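Background-control endpoint: HepG2 cells with cis-regulated reporter constructs, 24 h exposure, reporter mRNA detected via fluorescent primer extension and capillary electrophoresis; values from bidirectional fitting with DMSO baseline.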

The nature of experiment [3]: ATG_EGR_CIS: Attagene CIS-FACTORIAL HepG2 Assay for human Early Growth Response 1 (EGR1) (AID 2282938). The following applies: HepG2 Attagene CIS-FACTORIAL EGR reporter mRNA; actives raise or lower the signal. In a few lines: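 Endpoint derived by bidirectional fitting versus DMSO vehicle. Method: cis-promoter reporter units transfected into HepG2, 24 h dosing, RNA isolation, RT-PCR with 6-FAM primer extension and HpaI digestion, then capillary electrophoresis fluorescence detection.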

The nature of experiment [4]: ATG_M_19_CIS: Attagene CIS-FACTORIAL HepG2 Assay for M19 Transcription Factor (Internal Marker) (AID 2282939). The note with it: HepG2 Attagene CIS-FACTORIAL M19 internal marker reporter; actives raise or lower the signal. Put shortly: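 HepG2 cells transiently transfected with cis-regulated multiplexed reporter units, dosed 24 h. Reporter mRNA quantified by RT-PCR and capillary electrophoresis; internal background marker fitted bidirectionally versus DMSO.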

A short description of experiment [5]: ATG_ERE_CIS: Attagene CIS-FACTORIAL HepG2 Assay for Estrogen Response Element (ERE) (AID 2282940). The note with it: HepG2 ERE cis-reporter, Attagene RNA transcript; actives raise or lower the signal. Put shortly:
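HepG2 cells transiently transfected with multiplexed cis-element reporter units, measuring endogenous transcription factor activity; ERE reporter mRNA quantified after 24 h exposure by RT-PCR, fluorescent labelling, HpaI digestion and capillary electrophoresis. Bidirectional change versus DMSO.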

Experiment [6] in a line: ATG_Ets_CIS: Attagene CIS-FACTORIAL HepG2 Assay for human Erythroblast Transformation Specific (ETS) (AID 2282941). The note with it: HepG2 ETS cis-reporter transcription, actives raise or lower the signal. Put shortly: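 After transient cis-reporter transfection, HepG2 cells receive test chemical for 24 h. Reporter mRNA levels, measured by RT-PCR and capillary electrophoresis fluorescence, are analysed bidirectionally relative to the DMSO baseline.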

Experiment [7] concerns the target Hepatocyte nuclear factor 3-beta (Homo sapiens) (UniProt Q9Y261). Kind of experiment: ATG_FoxA2_CIS: Attagene CIS-FACTORIAL HepG2 Assay for human Forkhead box A2 (FOXA2) (AID 2282942). The following applies: HepG2 cis-reporter transcription factor activity, 24 h; actives raise or lower the signal. Put shortly:
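Measured: reporter mRNA induction or loss in HepG2 transiently carrying multiple cis-regulated reporter units, 24 h after dosing. Quantified by RT-PCR plus capillary electrophoresis, normalised to DMSO.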

A short description of experiment [8]: ATG_FoxO_CIS: Attagene CIS-FACTORIAL HepG2 Assay for human Forkhead box O (FoxO) (AID 2282943). The following applies: HepG2 Attagene cis-reporter, FoxO element, mRNA; actives raise or lower the signal. In a few lines: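 Endogenous transcription factor activity read from multiplexed cis-promoter reporter transcripts in transiently transfected HepG2, 24 h after dosing. Reporter RNA measured via RT-PCR plus capillary electrophoresis of FAM-labeled products; gain or loss relative to DMSO.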

A short description of experiment [9]: ATG_GATA_CIS: Attagene CIS-FACTORIAL HepG2 Assay for human GATA Binding Protein (AID 2282944). The note with it: HepG2 GATA cis-element reporter, Attagene multiplex mRNA; actives raise or lower the signal. Put shortly:
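HepG2 cells transiently transfected with multiplexed cis-element reporter units measure endogenous GATA activity; after 24 h compound exposure, reporter mRNA quantified by RT-PCR and capillary electrophoresis. Changes fitted in both directions vs DMSO.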

Experiment [10] can be described thus: ATG_GLI_CIS: Attagene CIS-FACTORIAL HepG2 Assay for human Zinc Finger Protein GLI1 (AID 2282945). The following applies: HepG2, Attagene cis-factorial reporter mRNA, GLI element; actives raise or lower the signal. In a few lines:
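Bidirectional curve fits relative to DMSO, using reporter mRNA levels from RT-PCR plus capillary electrophoresis. Cells were HepG2 transiently carrying cis-regulated reporter constructs, harvested 24 h after dosing.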

Experiment [11] in a line: ATG_GRE_CIS: Attagene CIS-FACTORIAL HepG2 Assay for human Glucocorticoid Response Elements (GRE) (AID 2282947). The following applies: HepG2 GRE cis-reporter, Attagene multiplex mRNA; actives raise or lower the signal. Put shortly: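 Assay uses human hepatoma HepG2 cells transfected with cis-promoter reporter units, exposed 24 h. mRNA from reporters detected by RT-PCR plus capillary electrophoresis; DMSO serves as negative control and baseline.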

Experiment [12] can be described thus: ATG_ISRE_CIS: Attagene CIS-FACTORIAL HepG2 Assay for human Interferon Regulatory Factor 1 (IRF1) binding to an Interferon-Stimulated Response Element (ISRE) (AID 2282948). The following applies: HepG2 ISRE cis-reporter (Attagene), mRNA transcription readout; actives raise or lower the signal. Put shortly:
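Quantitation relies on labelled RT-PCR fragments separated by capillary electrophoresis. Human HepG2 cells bearing cis-promoter reporter constructs were treated 24 h; DMSO served as baseline for bidirectional fitting.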

Experiment [13] can be described thus: ATG_M_32_CIS: Attagene CIS-FACTORIAL HepG2 Assay for M32 Transcription Factor (Internal Marker) (AID 2282949).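 Note: background control marker of the multiplexed CIS panel rather than a real target.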 The note with it: HepG2 Attagene cis-factorial M32 reporter, mRNA; actives raise or lower the signal. Put shortly:
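Following 24 h chemical exposure of HepG2 cells transiently expressing cis-promoter reporter constructs, reporter transcript levels were determined by RT-PCR with fluorescent labelling and capillary electrophoresis, then fitted bidirectionally against DMSO.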

Experiment [14] is described as follows: ATG_M_06_CIS: Attagene CIS-FACTORIAL HepG2 Assay for M06 Transcription Factor (Internal Marker) (AID 2282950). The note with it: HepG2 Attagene CIS-FACTORIAL M06 internal marker reporter; actives raise or lower the signal. Put shortly: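 Internal background marker within multiplexed cis-reporter HepG2 system. Cells transiently transfected, dosed 24 h; reporter mRNA measured by RT-PCR, HpaI digestion and capillary electrophoresis. Bidirectional fit relative to DMSO.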

Experiment [15] deals with Hypoxia-inducible factor 1-alpha (Homo sapiens) (UniProt Q16665). Kind of experiment: ATG_HIF1a_CIS: Attagene CIS-FACTORIAL HepG2 Assay for human Hypoxia Inducible Factor 1 (HIF1A) (AID 2282951). The following applies: HepG2 Attagene cis-factorial HIF1a reporter transcription; actives raise or lower the signal. Put shortly: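 Dosed 24 h, transfected HepG2 cells yielded total RNA whose reporter transcripts were RT-PCR-amplified and sized by capillary electrophoresis using fluorescent labelling; DMSO defined baseline, with gain and loss of signal both fitted.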

In experiment [16] the target is Hepatocyte nuclear factor 6 (Homo sapiens) (UniProt Q9UBC0). The experiment can be described thus: ATG_HNF6_CIS: Attagene CIS-FACTORIAL HepG2 Assay for human Hepatocyte Nuclear Factor 6 (HNF6) (AID 2282952). The note with it: HepG2 Attagene cis-factorial HNF6 reporter transcription; actives raise or lower the signal. Put shortly: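 Transiently transfected HepG2 cells expressing cis-regulated reporter transcription units were exposed to chemical for 24 h in a 24-well format. Reporter transcript abundance was determined by fluorescence capillary electrophoresis.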

Experiment [17] has as its target Heat shock factor protein 1 (Homo sapiens) (UniProt Q00613). Kind of experiment: ATG_HSE_CIS: Attagene CIS-FACTORIAL HepG2 Assay for human Heat Shock Transcription Factor 1 (HSE) (AID 2282953). The note with it: HepG2 HSE cis-reporter, Attagene RNA transcription; actives raise or lower the signal. In a few lines:
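HepG2 cells transfected with cis-promoter reporter units sensing endogenous transcription factor activity; reporter mRNA quantified 24 h post-dose by RT-PCR and capillary electrophoresis of 6-FAM-labelled products. Bidirectional fitting against DMSO.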

Experiment [18] is described as follows: ATG_MRE_CIS: Attagene CIS-FACTORIAL HepG2 Assay for human Metal Responsive Element (MRE) (AID 2282954). The following applies: HepG2 MRE cis-reporter transcription, Attagene multiplex; actives raise or lower the signal. Put shortly:
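After a 24 h chemical exposure, transiently transfected HepG2 cells yield RNA whose reporter sequences are amplified, FAM-labelled and sized by capillary electrophoresis. Curves are fitted bidirectionally relative to DMSO.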

The target in experiment [19] is Bile acid receptor (Homo sapiens) (UniProt Q96RI1). The experiment can be described thus: ATG_IR1_CIS: Attagene CIS-FACTORIAL HepG2 Assay for human Nuclear Receptor Subfamily 1 Group H Member 4 (NR1H4), IR1 submotif (AID 2282946). The note with it: IR1 reporter transcription, actives raise or lower the signal. Put shortly: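 Cells (human HepG2) carry transiently transfected cis-promoter reporter transcription units. Compounds are incubated 24 h, total RNA is reverse-transcribed and amplified, and labelled fragments are resolved by capillary electrophoresis. Curves use DMSO as baseline.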

Experiment [20] is described as follows: ATG_PBREM_CIS: Attagene CIS-FACTORIAL HepG2 Assay for human Phenobarbital-responsive Enhancer Module (PBREM) (AID 2282955). The following applies: HepG2 PBREM cis-reporter, Attagene multiplexed transcription; actives raise or lower the signal. Put shortly:
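Transfected liver-derived HepG2 cells exposed 24 h; PBREM reporter transcript quantified via RT-PCR and capillary electrophoresis, with activity in either direction referenced to DMSO.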

Each structure is given as a SMILES string. Activity calls are given as the source filed them. Rule for the calls: active = hit-call score of the fitted dose curve at least 0.9, where 1 is the maximum; inactive = score below 0.9.

Sequence of Hepatocyte nuclear factor 3-beta (Homo sapiens) (Q9Y261 whole entry, looked up): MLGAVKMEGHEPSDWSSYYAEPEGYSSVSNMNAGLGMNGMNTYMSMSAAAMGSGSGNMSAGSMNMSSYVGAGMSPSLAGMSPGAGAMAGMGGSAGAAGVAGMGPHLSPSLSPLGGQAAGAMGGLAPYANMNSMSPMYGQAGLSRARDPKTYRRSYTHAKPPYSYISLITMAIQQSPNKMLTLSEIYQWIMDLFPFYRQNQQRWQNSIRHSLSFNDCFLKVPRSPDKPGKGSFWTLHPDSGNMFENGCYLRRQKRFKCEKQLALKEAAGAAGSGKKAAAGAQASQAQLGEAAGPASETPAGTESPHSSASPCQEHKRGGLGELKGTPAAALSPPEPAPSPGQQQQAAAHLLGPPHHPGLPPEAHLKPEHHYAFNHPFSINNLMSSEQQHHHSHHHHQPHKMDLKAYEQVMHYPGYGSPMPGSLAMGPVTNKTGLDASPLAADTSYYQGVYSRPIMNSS
Sequence of Hypoxia-inducible factor 1-alpha (Homo sapiens) (Q16665 whole entry, looked up): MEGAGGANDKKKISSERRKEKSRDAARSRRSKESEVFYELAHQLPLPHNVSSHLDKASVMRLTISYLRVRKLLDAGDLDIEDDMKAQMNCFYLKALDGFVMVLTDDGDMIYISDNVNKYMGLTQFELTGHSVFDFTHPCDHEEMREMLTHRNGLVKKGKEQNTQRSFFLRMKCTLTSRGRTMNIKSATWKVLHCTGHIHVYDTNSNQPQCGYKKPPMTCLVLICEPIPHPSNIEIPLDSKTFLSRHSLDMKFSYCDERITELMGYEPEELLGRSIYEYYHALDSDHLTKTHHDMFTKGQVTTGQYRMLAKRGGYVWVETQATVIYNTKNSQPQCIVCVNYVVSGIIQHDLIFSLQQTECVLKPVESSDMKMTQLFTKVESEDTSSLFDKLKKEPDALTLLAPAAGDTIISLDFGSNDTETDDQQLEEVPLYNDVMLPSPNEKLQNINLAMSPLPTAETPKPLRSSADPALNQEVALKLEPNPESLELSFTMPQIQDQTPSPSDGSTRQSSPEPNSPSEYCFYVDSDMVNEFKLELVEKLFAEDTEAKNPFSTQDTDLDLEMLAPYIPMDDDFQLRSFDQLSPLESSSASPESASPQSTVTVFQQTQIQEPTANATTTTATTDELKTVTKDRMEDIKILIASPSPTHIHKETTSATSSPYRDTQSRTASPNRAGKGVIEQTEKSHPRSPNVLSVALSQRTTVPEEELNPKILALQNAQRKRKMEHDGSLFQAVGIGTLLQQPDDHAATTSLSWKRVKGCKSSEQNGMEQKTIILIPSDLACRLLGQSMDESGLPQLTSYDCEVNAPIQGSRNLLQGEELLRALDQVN
Sequence of Hepatocyte nuclear factor 6 (Homo sapiens) (Q9UBC0 whole entry, looked up): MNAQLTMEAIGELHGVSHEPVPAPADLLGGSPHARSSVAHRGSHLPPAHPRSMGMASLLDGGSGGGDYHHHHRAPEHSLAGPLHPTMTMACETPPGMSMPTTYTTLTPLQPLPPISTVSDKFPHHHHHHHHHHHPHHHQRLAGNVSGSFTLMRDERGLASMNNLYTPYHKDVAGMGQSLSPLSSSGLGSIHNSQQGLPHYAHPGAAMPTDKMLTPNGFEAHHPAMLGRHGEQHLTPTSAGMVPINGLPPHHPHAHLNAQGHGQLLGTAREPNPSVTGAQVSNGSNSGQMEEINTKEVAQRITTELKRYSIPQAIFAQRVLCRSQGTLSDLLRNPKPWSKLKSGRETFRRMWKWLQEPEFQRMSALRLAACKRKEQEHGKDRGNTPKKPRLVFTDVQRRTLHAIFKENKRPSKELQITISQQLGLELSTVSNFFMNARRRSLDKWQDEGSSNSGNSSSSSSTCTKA
Sequence of Heat shock factor protein 1 (Homo sapiens) (Q00613 whole entry, looked up): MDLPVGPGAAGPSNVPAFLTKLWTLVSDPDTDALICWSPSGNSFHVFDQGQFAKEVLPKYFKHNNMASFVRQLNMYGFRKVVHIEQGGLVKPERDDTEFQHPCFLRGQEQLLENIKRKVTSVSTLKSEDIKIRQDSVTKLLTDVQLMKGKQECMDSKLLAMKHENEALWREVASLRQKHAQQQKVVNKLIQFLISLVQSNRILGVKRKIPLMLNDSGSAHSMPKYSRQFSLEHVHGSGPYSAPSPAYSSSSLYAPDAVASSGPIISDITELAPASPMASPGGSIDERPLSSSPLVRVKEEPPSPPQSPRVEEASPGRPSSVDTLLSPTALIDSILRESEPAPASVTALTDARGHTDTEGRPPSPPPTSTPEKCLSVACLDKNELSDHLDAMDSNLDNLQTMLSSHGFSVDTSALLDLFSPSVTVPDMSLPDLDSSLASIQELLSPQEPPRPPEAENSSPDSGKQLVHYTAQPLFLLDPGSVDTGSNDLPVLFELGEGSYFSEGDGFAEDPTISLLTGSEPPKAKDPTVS
Sequence of Bile acid receptor (Homo sapiens) (Q96RI1 whole entry, looked up, the tested form may be a part): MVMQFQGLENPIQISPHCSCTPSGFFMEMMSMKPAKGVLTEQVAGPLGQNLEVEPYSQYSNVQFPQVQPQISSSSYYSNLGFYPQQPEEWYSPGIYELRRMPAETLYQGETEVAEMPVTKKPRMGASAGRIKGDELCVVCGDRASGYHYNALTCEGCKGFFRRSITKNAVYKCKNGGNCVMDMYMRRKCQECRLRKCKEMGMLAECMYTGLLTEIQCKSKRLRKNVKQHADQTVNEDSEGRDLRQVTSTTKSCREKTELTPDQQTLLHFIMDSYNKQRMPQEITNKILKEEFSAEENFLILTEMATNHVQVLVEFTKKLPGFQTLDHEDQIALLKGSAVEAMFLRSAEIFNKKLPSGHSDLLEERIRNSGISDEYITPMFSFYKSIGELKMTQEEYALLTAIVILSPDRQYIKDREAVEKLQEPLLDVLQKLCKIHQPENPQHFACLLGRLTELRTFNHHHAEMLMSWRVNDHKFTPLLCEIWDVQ

Consider `CC(C)(C)c1ccc(N)cc1`, for which the outcome in experiment [1], in experiment [2], in experiment [3], in experiment [4], in experiment [6] and in [7] was inactive. The molecule was classed as inactive in [8], in experiment [9], in experiment [10], in experiment [11], in experiment [12] and in experiment [13]. Further, the molecule was called inactive in [14], in experiment [15], in experiment [16], in experiment [17] and in experiment [18]. Also, in experiment [5], the AC50 was 59.9 µM (active).

`CC(=O)OCC(C)OC(C)=O` (configuration not stated): the result in experiment [1], in experiment [2], in [3], in experiment [4], in experiment [5] and in experiment [6] was inactive. Moreover, the outcome in experiment [7], in [8], in experiment [9], in [10], in [19] and in experiment [12] was inactive. The call in experiment [13], in experiment [14], in experiment [15], in experiment [16] and in experiment [18] was inactive.

On to `OC1OCCOC1O` (configuration not stated), for which the result in experiment [1], in experiment [2], in [3], in [4], in [5] and in [6] was inactive. In addition, the outcome in experiment [7], in experiment [8], in experiment [9], in [10], in experiment [19] and in [11] was inactive. Besides, the outcome in experiment [13], in [14], in experiment [15], in [16], in experiment [17] and in experiment [18] was inactive. Also, in experiment [20], the result was inactive.

Take `CCc1nccnc1C`: the result in experiment [1], in [2], in experiment [3], in experiment [4], in [5] and in experiment [6] was inactive. Also, the outcome in experiment [7], in [8], in experiment [9], in experiment [10], in experiment [11] and in [12] was inactive. Besides, the result in experiment [13], in experiment [14], in experiment [15], in experiment [16], in experiment [17] and in [18] was inactive.

A word on the AC50: it is the concentration at which the activity in the assay is half-maximal.
